Active and inactive are the calls of the source. The calls were made as follows: active = hit-call score of the fitted dose curve at least 0.9, where 1 is the maximum; inactive = score below 0.9.
Assays:
[1] = BSK_hDFCGF_SRB: Viability Assessment in the BioMAP Diversity Plus: hDFCGF Assay (AID 2283061); conditions: primary human foreskin fibroblasts;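 also: cells exposed to compound for 24 h before the read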
How it was run: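 Viability was read as total protein: after 10% TCA fixation, wells were stained with 0.1% sulforhodamine B and read at 560 nm. Primary human foreskin fibroblasts were dosed for 24 h, with bidirectional fitting versus DMSO.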

[2] = read-out: TIMP metallopeptidase inhibitor 1 (TIMP1), TIMP1 (gene 7076); test: BSK_hDFCGF_TIMP1: BioMAP Diversity Plus: hDFCGF Assay for TIMP metallopeptidase inhibitor 1 (TIMP1) Biomarker Activity (AID 2283062); conditions: primary human foreskin fibroblasts; actives raise or lower the signal
How it was run: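 TIMP-1 measured by ELISA 24 h after chemical dosing of primary human skin fibroblasts, with gain or loss fitted relative to DMSO. Parallel SRB staining (560 nm) monitored overt cytotoxicity.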

[3] = read-out: Monokine induced gamma interferon (MIG), CXCL9 (gene 4283); test: BSK_hDFCGF_MIG: BioMAP Diversity Plus: hDFCGF Assay for Monokine induced gamma interferon (MIG) Biomarker Activity (AID 2283063); conditions: primary human foreskin fibroblasts; actives raise or lower the signal
How it was run: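 Human primary foreskin fibroblasts in the hDFCGF system, exposed to test chemical for 24 h; MIG measured by ELISA. Bidirectional curve fitting against DMSO negative control as activity baseline.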

[4] = read-out: Matrix Metallopeptidase 1 (MMP1), MMP1 (gene 4312); test: BSK_hDFCGF_MMP1: BioMAP Diversity Plus: hDFCGF Assay for Matrix Metallopeptidase 1 (MMP1) Biomarker Activity (AID 2283064); conditions: primary human foreskin fibroblasts; actives raise or lower the signal
How it was run: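 Primary human foreskin fibroblasts exposed to chemicals for 24 h; MMP1 measured by ELISA. Cytotoxicity tracked by SRB staining in parallel cultures; bidirectional fit relative to DMSO.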

[5] = read-out: Vascular cell adhesion molecule 1 (VCAM1), VCAM1 (gene 7412); test: BSK_hDFCGF_VCAM1: BioMAP Diversity Plus: hDFCGF Assay for Vascular cell adhesion molecule 1 (VCAM1) Biomarker Activity (AID 2283065); conditions: primary human foreskin fibroblasts; actives raise or lower the signal;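 as to AC50: VCAM-1 protein level quantified by ELISA after 24 h chemical exposure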
How it was run: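 ELISA readout of VCAM-1 on human dermal fibroblast primary cultures, 24 h after chemical exposure. Gain or loss of signal fitted in both directions against DMSO baseline.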

[6] = read-out: Plasminogen activator inhibitor-1 (PAI1), SERPINE1 (gene 5054); test: BSK_hDFCGF_PAI1: BioMAP Diversity Plus: hDFCGF Assay for Plasminogen activator inhibitor-1 (PAI1) Biomarker Activity (AID 2283066); conditions: primary human foreskin fibroblasts; actives raise or lower the signal
How it was run: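 Human foreskin fibroblasts in the hDFCGF system were dosed with compound for 24 h; PAI-1 was quantified by ELISA. Bidirectional curve fitting used DMSO as negative control and baseline.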

[7] = read-out: Intercellular Adhesion Molecule 1 (ICAM1), ICAM1 (gene 3383); test: BSK_KF3CT_ICAM1: BioMAP Diversity Plus: KF3CT Assay for Intercellular Adhesion Molecule 1 (ICAM1) Biomarker Activity (AID 2283067); conditions: primary human keratinocytes with fibroblasts; actives raise or lower the signal
How it was run: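 Cell-surface ICAM-1 was measured by ELISA 24 h after dosing primary human skin keratinocytes co-cultured with fibroblasts. Parallel SRB staining tracked overt cytotoxicity. Gain or loss of signal was fitted relative to DMSO.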

[8] = read-out: Interferon-gamma inducible Protein 10 (IP10), CXCL10 (gene 3627); test: BSK_KF3CT_IP10: BioMAP Diversity Plus: KF3CT Assay for Interferon-gamma inducible Protein 10 (IP10) Biomarker Activity (AID 2283068); conditions: primary human keratinocytes with fibroblasts; actives raise or lower the signal
How it was run: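 ELISA read-out of IP-10 after 24 h chemical dosing of human skin primary co-culture (keratinocytes, foreskin fibroblasts). Gain or loss of signal relative to DMSO, bidirectional curve fit.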

[9] = read-out: Interleukin-1 alpha (IL1a), IL1A (gene 3552); test: BSK_KF3CT_IL1a: BioMAP Diversity Plus: KF3CT Assay for Interleukin-1 alpha (IL1a) Biomarker Activity (AID 2283070); conditions: primary human keratinocytes with fibroblasts; actives raise or lower the signal
How it was run: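 Primary human keratinocyte plus foreskin fibroblast co-culture, dosed and measured at 24 h in 96-well plates. IL-1a level quantified by ELISA; bidirectional fit relative to DMSO.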

Measured: AC50

ClC1C(Cl)C(Cl)C(Cl)C(Cl)C1Cl (centres undefined)
inactive: [1] | [2] | [3] | [4] | [5] | [6] | [7] | [8] | [9]

Oc1ccc(Cl)cc1Cc1ccccc1
active: [5] 14.5 µM [middle of 7 runs] | [6] 24.5 µM [middle of 6 runs]

CC1(c2ccc(Oc3ccccc3)cc2)OC(=O)N(Nc2ccccc2)C1=O (centres undefined)
inactive: [1] | [2] | [3] | [4] | [5] | [6] | [7] | [8] | [9]

[2H]C1([2H])[n+]2ccccc2-c2cccc[n+]2C1([2H])[2H]
inactive: [1] | [2] | [3] | [5] | [6] | [7]
active: [4] 3.17 µM | [8] 4.43 µM | [9] 20 µM

CCOCN(C(=O)CCl)c1c(C)cccc1CC
active: [3] 22.8 µM | [4] 5.13 µM | [5] 3.54 µM | [6] 21.8 µM | [8] 23.6 µM
inactive: [1] | [2] | [7] | [9]

CCS(=O)(=O)c1cccnc1S(=O)(=O)NC(=O)Nc1nc(OC)cc(OC)n1
inactive: [1] | [2] | [3] | [4] | [5] | [6] | [7] | [9]
active: [8] 0.266 µM

OCCOc1ccccc1
inactive: [1] | [2] | [3] | [4] | [5] | [6] | [7] | [8] | [9]

O=C1c2ccccc2C(=O)N1SC(Cl)(Cl)Cl
active: [1] 33.1 µM | [3] 18.3 µM | [8] 26.8 µM
inactive: [2] | [4] | [5] | [6] | [7] | [9]

CC(C)(C)C(O)C(Oc1ccc(Cl)cc1)n1cncn1 (centres undefined)
inactive: [1] | [2] | [3] | [4] | [5] | [6] | [7] | [8] | [9]

CCCN(CCOc1c(Cl)cc(Cl)cc1Cl)C(=O)n1ccnc1
active: [1] 16 µM | [6] 23.9 µM
inactive: [2] | [3] | [4] | [5] | [7] | [8] | [9]

N#Cc1c(Cl)c(Cl)c(Cl)c(C#N)c1Cl
active: [1] 0.148 µM | [2] 2.58 µM | [3] 0.148 µM | [4] 0.986 µM | [5] 1.08 µM | [6] 0.615 µM | [7] 0.786 µM | [8] 0.585 µM | [9] 1.5 µM

CCCN(CCC)c1c([N+](=O)[O-])cc(C(F)(F)F)cc1[N+](=O)[O-]
inactive: [2] | [3] | [7] | [9]
active: [1] 30.9 µM | [4] 4.1 µM | [5] 7.77 µM | [6] 29.4 µM | [8] 28.8 µM

O=C(O)COc1ccc(Cl)cc1Cl
inactive: [1] | [2] | [3] | [4] | [5] | [6] | [7] | [8] | [9]

CNC(=O)Oc1ccccc1OC(C)C
inactive: [1] | [2] | [3] | [5] | [6] | [7] | [8]
active: [4] 2.38 µM | [9] 0.987 µM

Source: PubChem BioAssay (EPA / NIEHS)
